From PubChem BioAssay (NCATS)
“And” between values parts separate entries of the source, which are not always exact repeats. Equal values may be shown once. Values without a mark were called inactive. Results filed as inconclusive are left out. A call without a number means that no potency is given here. The source made the active and inactive calls. Unless noted, calls follow the shape of the full dose curve.

Columns and labels:
[1] = molecular target: Androgen receptor (Homo sapiens) (UniProt P10275); assay: qHTS assay for small molecule agonists of androgen receptor signaling (AID 588515; active = well fitted curve in the direction sought with a large enough effect in the signal ratio, with a control signal flat; the % refers to the signal ratio); settings: AR-UAS-bla HEK293, beta-lactamase ratio, agonist 16 h; hits give high values
Androgen receptor (Homo sapiens), sequence (P10275 whole entry, looked up): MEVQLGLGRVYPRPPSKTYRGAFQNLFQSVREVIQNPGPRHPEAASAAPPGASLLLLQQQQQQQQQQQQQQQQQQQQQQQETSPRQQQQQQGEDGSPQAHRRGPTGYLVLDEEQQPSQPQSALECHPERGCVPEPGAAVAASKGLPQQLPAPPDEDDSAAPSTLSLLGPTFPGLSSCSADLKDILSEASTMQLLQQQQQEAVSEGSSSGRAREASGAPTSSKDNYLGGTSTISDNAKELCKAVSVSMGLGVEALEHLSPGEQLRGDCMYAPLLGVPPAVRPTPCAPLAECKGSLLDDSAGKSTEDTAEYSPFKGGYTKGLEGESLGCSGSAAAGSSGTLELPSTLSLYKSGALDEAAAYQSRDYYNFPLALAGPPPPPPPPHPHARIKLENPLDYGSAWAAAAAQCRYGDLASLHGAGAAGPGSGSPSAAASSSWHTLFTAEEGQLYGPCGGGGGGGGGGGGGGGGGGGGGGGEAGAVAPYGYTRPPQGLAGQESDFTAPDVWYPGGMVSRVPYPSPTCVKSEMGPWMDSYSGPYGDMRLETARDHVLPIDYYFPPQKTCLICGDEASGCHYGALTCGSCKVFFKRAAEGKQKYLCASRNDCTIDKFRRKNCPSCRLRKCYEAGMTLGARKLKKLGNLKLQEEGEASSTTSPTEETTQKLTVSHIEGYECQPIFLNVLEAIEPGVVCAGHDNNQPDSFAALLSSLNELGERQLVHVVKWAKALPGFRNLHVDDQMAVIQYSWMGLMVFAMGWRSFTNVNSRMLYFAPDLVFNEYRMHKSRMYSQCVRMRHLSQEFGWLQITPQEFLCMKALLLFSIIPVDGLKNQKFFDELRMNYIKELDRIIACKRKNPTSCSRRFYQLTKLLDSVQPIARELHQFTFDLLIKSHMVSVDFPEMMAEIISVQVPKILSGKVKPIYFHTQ
Method in brief: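 Stimulation of an AR-responsive β-lactamase reporter in GripTite HEK293 cells was measured after 16 h compound exposure at 37 °C, via CCF4 fluorescence after 2 h RT. EC50 from Hill fits, normalized to R1881 at 30 nM.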

[2] = molecular target: Bile acid receptor (Homo sapiens) (UniProt Q96RI1); assay: qHTS assay for small molecule agonists of farnesoid X receptor signaling (AID 588527); settings: HEK293T FXR-UAS-bla, beta-lactamase ratio, 16 h; hits give high values
Bile acid receptor (Homo sapiens), sequence (Q96RI1 whole entry, looked up): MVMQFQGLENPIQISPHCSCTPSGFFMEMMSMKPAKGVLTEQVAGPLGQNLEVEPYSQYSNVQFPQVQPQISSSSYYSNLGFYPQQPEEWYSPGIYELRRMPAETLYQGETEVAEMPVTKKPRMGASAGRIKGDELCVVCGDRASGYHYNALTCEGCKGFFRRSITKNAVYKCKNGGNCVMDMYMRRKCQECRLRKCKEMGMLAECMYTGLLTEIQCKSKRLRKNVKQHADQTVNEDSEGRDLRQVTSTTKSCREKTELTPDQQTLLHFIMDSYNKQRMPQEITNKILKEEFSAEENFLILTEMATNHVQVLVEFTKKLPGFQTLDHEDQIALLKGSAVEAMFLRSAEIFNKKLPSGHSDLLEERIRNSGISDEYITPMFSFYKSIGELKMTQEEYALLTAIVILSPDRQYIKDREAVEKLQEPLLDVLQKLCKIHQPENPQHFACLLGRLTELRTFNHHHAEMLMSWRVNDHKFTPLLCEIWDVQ
Method in brief: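 Agonist-mode beta-lactamase reporter in GeneBLAzer FXR-UAS-bla HEK293T cells, titration up to 92 uM, 16 h exposure at 37 C, CCF4 fluorescence. Response scaled to DMSO (0%) and 100 uM chenodeoxycholic acid (100%), then Hill-fitted for EC50 and efficacy.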

[3] = qHTS assay to identify small molecules that stimulate interleukin-8 (IL-8) secretion (AID 651758; active = well fitted activation curve with a large enough effect in the signal ratio; the % refers to the signal ratio); settings: HTRF ratio (665/615); series mostly up to 92.2 µM
Method in brief: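 Quantitative HTS in THP-1 monocytic cells at 2000 cells per well, with 16 hrs compound incubation at 37 C. IL-8 in the medium was then quantified by HTRF immunoassay, read after 1-3 hrs at room temperature.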

[4] = molecular target: Cytochrome P450 3A4 (Homo sapiens) (UniProt P08684); assay: qHTS Assay for Activators of Cytochrome P450 3A4 (AID 885; active = well fitted activation curve with a large enough effect; also: nearly all actives have a fitted effect of over 65% in size); settings: recombinant CYP3A4, Luciferin-PPXE luminescence, 60 min; series mostly up to 57.1 µM
Cytochrome P450 3A4 (Homo sapiens), sequence (P08684 whole entry, looked up): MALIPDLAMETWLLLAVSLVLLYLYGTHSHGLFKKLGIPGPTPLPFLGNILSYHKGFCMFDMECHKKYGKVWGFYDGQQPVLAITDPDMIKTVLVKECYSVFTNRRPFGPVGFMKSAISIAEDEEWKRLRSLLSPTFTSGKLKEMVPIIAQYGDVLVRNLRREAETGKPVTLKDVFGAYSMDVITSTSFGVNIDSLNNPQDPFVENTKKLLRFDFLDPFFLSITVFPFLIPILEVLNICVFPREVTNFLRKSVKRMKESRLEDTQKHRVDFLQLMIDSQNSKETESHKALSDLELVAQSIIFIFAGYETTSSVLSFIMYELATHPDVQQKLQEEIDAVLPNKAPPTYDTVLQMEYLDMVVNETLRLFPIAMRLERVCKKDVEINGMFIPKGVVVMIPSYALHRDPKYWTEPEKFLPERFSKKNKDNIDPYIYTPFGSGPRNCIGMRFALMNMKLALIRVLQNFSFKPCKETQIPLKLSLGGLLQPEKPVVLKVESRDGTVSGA
Method in brief: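 Luminescent readout of luciferin formed from 25 uM Luciferin-PPXE (KM level) by 20 nM CYP3A4 in 200 mM KPO4, with 60 min NADPH-driven reaction at room temperature after 10 min compound exposure. Ketoconazole (57 uM) defined 100% inhibition.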

[5] = molecular target: Estrogen receptor (Homo sapiens) (UniProt P03372); assay: qHTS assay for small molecule agonists of estrogen receptor alpha signaling (AID 588514); settings: ER-alpha-UAS-bla HEK293, beta-lactamase ratio, 18 h; series mostly up to 76.8 µM; also: nearly all actives have a fitted effect of over 70% in size; also: potency is read from the fitted curve at half-maximal effect
Estrogen receptor (Homo sapiens), sequence (P03372 whole entry, looked up): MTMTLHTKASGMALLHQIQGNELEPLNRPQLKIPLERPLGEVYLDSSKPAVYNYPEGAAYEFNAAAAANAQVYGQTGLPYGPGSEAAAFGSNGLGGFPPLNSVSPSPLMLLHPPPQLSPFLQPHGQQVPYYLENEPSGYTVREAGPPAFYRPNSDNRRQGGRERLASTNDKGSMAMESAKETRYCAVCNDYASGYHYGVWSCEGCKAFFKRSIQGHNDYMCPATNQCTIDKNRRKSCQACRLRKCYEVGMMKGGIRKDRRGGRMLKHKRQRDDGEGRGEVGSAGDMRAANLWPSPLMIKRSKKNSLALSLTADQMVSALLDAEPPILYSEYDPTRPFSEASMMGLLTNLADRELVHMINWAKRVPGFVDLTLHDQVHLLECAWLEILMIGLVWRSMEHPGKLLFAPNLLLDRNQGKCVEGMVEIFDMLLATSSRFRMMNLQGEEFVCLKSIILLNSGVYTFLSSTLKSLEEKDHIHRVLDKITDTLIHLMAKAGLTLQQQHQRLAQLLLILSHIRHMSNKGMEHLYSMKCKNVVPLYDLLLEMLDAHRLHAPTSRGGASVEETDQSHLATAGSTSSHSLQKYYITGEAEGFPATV
Method in brief: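 Efficacy is expressed against 20 nM 17-beta-estradiol (100%) and DMSO basal (0%); EC50 from Hill equation. Assay: beta-lactamase reporter in ER-alpha-UAS-bla HEK 293 cells, 18 h compound incubation, CCF4 detection.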

[6] = molecular target: Androgen receptor (Homo sapiens) (UniProt P10275); assay: qHTS assay for small molecule antagonists of androgen receptor signaling (AID 588516; active = well fitted curve in the direction sought with a large enough effect in the signal ratio, with a control signal flat, not every such curve was filed as active; the % refers to the signal ratio); settings: AR-UAS-bla HEK293, beta-lactamase ratio, antagonist mode, 16 h; series mostly up to 76.8 µM
Method in brief: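 Antagonist mode: inhibition of R1881-stimulated (10 nM final) bla reporter in GeneBLAzer AR HEK 293 cells, 16 h at 37C, compounds titrated. IC50 and efficacy from Hill-equation fits of 405/460–530 nm FRET ratios.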

SMILES: CCCCNC(=O)n1c(NC(=O)OC)nc2ccccc21
- activation [1]: -8.05%
- activation [2]: -3.82% and -0.311%

SMILES: CSSC
- Potency [3]: inactive

SMILES: Oc1cc(Cl)ccc1Cl
- Potency [4]: inactive
- Potency [3]: inactive

SMILES: O=[N+]([O-])c1cc(Cl)c(Cl)cc1Cl
- Potency [5]: inactive
- Potency [3]: inactive

SMILES: ClP(Cl)(Cl)(Cl)Cl
- Potency [5]: inactive
- activation [2]: -2.17%

SMILES: ClCCOCCCl
- activation [2]: -1.24%

SMILES: Cc1ccc(N=C=O)cc1N=C=O
- Potency [4]: inactive

SMILES: CC(C)(Cl)[N+](=O)[O-]
- activation [2]: 0.224%

SMILES: Nc1ccc2ccccc2c1
- Potency [3]: inactive

SMILES: Clc1cccc(Cl)c1Cl
- Potency [3]: inactive

SMILES: N#C/C(N)=C(/N)C#N
- Potency [5]: inactive

SMILES: COC(=O)Nc1nc2ccccc2[nH]1
- activation [1]: 10.4% and 9.09%

SMILES: O=[N+]([O-])c1ccc2c3c(cccc13)CC2
- Potency [4]: inactive
- activation [2]: -0.314% and -0.559%
- Potency [3]: inactive

SMILES: Oc1cccc(Cl)c1
- Potency [5]: inactive
- activation [2]: 2.65%

SMILES: Nc1cc(Cl)cc(C(=O)O)c1Cl
- Potency [4]: inactive

SMILES: FC(Cl)(Cl)Cl
- activation [1]: 5.32%
- outcome [6]: inactive

SMILES: Nc1ccc([N+](=O)[O-])cc1[N+](=O)[O-]
- Potency [5]: inactive
- activation [1]: -5.64%
- Potency [3]: inactive

SMILES: O=C(Cc1ccccc1)OCc1ccccc1
- Potency [5]: inactive
- Potency [3]: inactive

SMILES: CCCCCC[N+](=O)[O-]
- activation [1]: 8.93%
- activation [2]: 1.12%

SMILES: C=C(Cl)CSC(=S)N(CC)CC
- Potency [4]: inactive
- activation [2]: 1.19%

SMILES: [N-]=[N+]=[N-]
- activation [1]: -1.14%
- outcome [6]: inactive

SMILES: Nc1ccc(Cl)c(Cl)c1
- Potency [4]: inactive
- Potency [3]: inactive

SMILES: Cc1cc(Cl)ccc1O
- Potency [3]: inactive

SMILES: CCOS(C)(=O)=O
- activation [2]: 1.7%

SMILES: ClC=CCl
- Potency [5]: inactive

SMILES: Oc1cc(Cl)cc(Cl)c1
- Potency [3]: inactive

SMILES: Nc1c(Cl)cc([N+](=O)[O-])cc1Cl
- Potency [5]: inactive
- activation [1]: -19.7%

SMILES: C=CCBr
- Potency [5]: inactive
- activation [2]: -2.82%

SMILES: O=C(O)C(Cl)(Cl)Br
- activation [2]: -1.03%

SMILES: C=CCCC#N
- Potency [5]: inactive
- activation [2]: -0.315%

SMILES: CCCCCOC(=O)c1ccccc1C(=O)OCCCCC
- Potency [4]: inactive
- Potency [3]: inactive

SMILES: ClCc1ccccc1
- Potency [5]: inactive

SMILES: OCCBr
- activation [2]: -2.65%

SMILES: O=[N+]([O-])c1ccccc1-c1ccccc1
- Potency [5]: inactive

SMILES: COc1ccc(C=O)cc1
- Potency [3]: inactive

SMILES: CCSC(=O)N1CCCCCC1
- Potency [5]: inactive

SMILES: O=[N+]([O-])c1cccc(O)c1
- activation [2]: -2.84%
- Potency [3]: inactive

SMILES: OCCOCCO
- Potency [5]: inactive
- Potency [3]: inactive

SMILES: CN(C)C(=O)Cl
- Potency [5]: inactive
- Potency [3]: inactive

SMILES: CC(C)(OOC(C)(C)c1ccccc1)c1ccccc1
- activation [1]: 9.96%
- outcome [6]: inactive
- activation [2]: 3.57% and 3.43%

SMILES: CCCBr
- Potency [5]: 355 nM (active)
- activation [2]: -1.67%
- Potency [3]: inactive

SMILES: O=S(=O)(Cl)c1ccccc1
- activation [2]: 1.82%
